Reference: PubChem BioAssay (EPA / NIEHS)
Activity calls are given as the source filed them. The calls were made as follows: active = hit-call score of the fitted dose curve at least 0.9, where 1 is the maximum; inactive = score below 0.9.

Legend:
Settings in all cases: mRNA level, 48 h; actives raise or lower the signal
[1] = read-out: adenosine kinase (ADK) gene, ADK (gene 132); assay: LTEA_HepaRG_ADK: Life Technologies and Expression Analysis (LTEA) Assay for adenosine kinase (ADK) gene using HepaRG (AID 2283471)
How it was run: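 HepaRG (human liver), 48 h chemical exposure, 8-pt half-log series, top 100 uM, 0.5% DMSO vehicle. Readout: ADK mRNA by qRT-PCR vs housekeeping genes; bidirectional curve fit relative to DMSO baseline.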

BCL2L11 (gene 10018) = assay: LTEA_HepaRG_BCL2L11: Life Technologies and Expression Analysis (LTEA) Assay for Bcl-2 (BCL2L11) gene using HepaRG (AID 2283473)
How it was run: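 Read-out is BCL2L11 transcript level by qRT-PCR, normalized to three housekeeping genes and fitted bidirectionally against 0.5% DMSO vehicle. HepaRG cells received chemicals for 48 h in serum-free induction medium, 100 uM down in half-log dilutions.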

[2] = read-out: Apolipoprotein A-V (APOA5) gene, APOA5 (gene 116519); assay: LTEA_HepaRG_APOA5: Life Technologies and Expression Analysis (LTEA) Assay for Apolipoprotein A-V (APOA5) gene using HepaRG (AID 2283474)
How it was run: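 Readout is APOA5 transcript level by qRT-PCR on Fluidigm dynamic arrays, normalized to three housekeeping genes. HepaRG cultures received chemicals for 48 h at up to 100 uM (half-log steps, 0.5% DMSO), with gain or loss scored relative to DMSO.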

[3] = read-out: Apoptosis regulator Bcl-2 (Homo sapiens) (UniProt P10415); assay: LTEA_HepaRG_BCL2: Life Technologies and Expression Analysis (LTEA) Assay for Bcl-2 gene using HepaRG (AID 2283475)
How it was run: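 Each chemical was tested in duplicate on HepaRG cultures held in serum-free induction medium for 48 h, highest concentration 100 uM with half-log dilutions. Transcript levels came from multiplexed qRT-PCR, normalised to housekeeping genes; activity was scored in either direction relative to DMSO.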

[4] = read-out: Bcl-2 (BID) gene, BID (gene 637); assay: LTEA_HepaRG_BID: Life Technologies and Expression Analysis (LTEA) Assay for Bcl-2 (BID) gene using HepaRG (AID 2283476)
How it was run: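 Assay used HepaRG hepatic cells treated 48 h in serum-free medium with half-log dilutions from 100 uM. Endpoint: BID mRNA, qRT-PCR, normalized to ACTB/GAPDH/POLR2A.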

Caspase-3 (Homo sapiens) = Caspase-3 (Homo sapiens) (UniProt P42574); assay: LTEA_HepaRG_CASP3: Life Technologies and Expression Analysis (LTEA) Assay for cysteine-aspartic acid protease (CASP3) using HepaRG (AID 2283477)
How it was run: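 Read-out is CASP3 mRNA level by TaqMan qRT-PCR in human HepaRG cells after 48 h chemical exposure. Eight half-log concentrations topping at 100 uM were tested in 0.5% DMSO; gain or loss was fitted relative to DMSO.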

[5] = read-out: Cytochrome P450 (CYP24A1), CYP24A1 (gene 1591); assay: LTEA_HepaRG_CYP24A1: Life Technologies and Expression Analysis (LTEA) Assay for Cytochrome P450 (CYP24A1) using HepaRG (AID 2283478)
How it was run: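 HepaRG, 48 h chemical exposure, 8-pt half-log CRC from 100 uM, 0.5% DMSO vehicle, duplicates. Endpoint: CYP24A1 mRNA by Fluidigm TaqMan qRT-PCR, normalized ACTB/GAPDH/POLR2A; gain/loss fit vs DMSO.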

[6] = read-out: Cytochrome P450 (CYP1A2), CYP1A2 (gene 1544); assay: LTEA_HepaRG_CYP1A2: Life Technologies and Expression Analysis (LTEA) Assay for Cytochrome P450 (CYP1A2) using HepaRG (AID 2283479)
How it was run: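 CYP1A2 transcript induction or loss, quantified by Fluidigm qRT-PCR against three housekeeping genes, was fitted bidirectionally against 0.5% DMSO controls. Human HepaRG cells received eight half-log concentrations from 100 uM over 48 h.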

[7] = read-out: cysteine-aspartic acid protease (CASP8), CASP8 (gene 841); assay: LTEA_HepaRG_CASP8: Life Technologies and Expression Analysis (LTEA) Assay for cysteine-aspartic acid protease (CASP8) using HepaRG (AID 2283480)
How it was run: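 CASP8 transcript measured by TaqMan qRT-PCR with ACTB/GAPDH/POLR2A normalization, after 48 h chemical exposure of HepaRG cells in serum-free induction medium. Eight concentrations, top 100 uM, half-log steps, 0.5% DMSO vehicle; fits in both directions versus DMSO.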

[8] = read-out: Cytochrome P450 (CYP2B6), CYP2B6 (gene 1555); assay: LTEA_HepaRG_CYP2B6: Life Technologies and Expression Analysis (LTEA) Assay for Cytochrome P450 (CYP2B6) using HepaRG (AID 2283481)
How it was run: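 HepaRG cells plated 48 h, switched to serum-free induction medium, then dosed 48 h (8 points, half-log from 100 uM, 0.5% DMSO). RNA isolated; CYP2B6 expression measured by qRT-PCR; gain or loss fitted relative to DMSO.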

CYP2C8 (gene 1558) = assay: LTEA_HepaRG_CYP2C8: Life Technologies and Expression Analysis (LTEA) Assay for CYP2C8 using HepaRG (AID 2283483)
How it was run: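 CYP2C8 expression measured by TaqMan qRT-PCR and normalized to three housekeeping genes. HepaRG cultures were treated for 48 h with an eight-point half-log series topping at 100 uM, vehicle 0.5% DMSO, duplicates; fitted both directions against DMSO.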

CYP2C9 (gene 1559) = assay: LTEA_HepaRG_CYP2C9: Life Technologies and Expression Analysis (LTEA) Assay for CYP2C9 using HepaRG (AID 2283484)
How it was run: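 CYP2C9 transcript level, quantified by TaqMan qRT-PCR against three housekeeping genes, was fitted bidirectionally relative to 0.5% DMSO. HepaRG cultures were treated 48 h, in duplicate, at eight half-log concentrations topping at 100 uM.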

CYP2E1 (gene 1571) = assay: LTEA_HepaRG_CYP2E1: Life Technologies and Expression Analysis (LTEA) Assay for CYP2E1 using HepaRG (AID 2283485)
How it was run: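 Assay uses 48 h exposure of HepaRG hepatic cells, eight concentrations to 100 uM. Expression of CYP2E1 is quantified by TaqMan qRT-PCR with ACTB, GAPDH and POLR2A normalization; curves fitted in both directions relative to vehicle.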

CYP4A11 (gene 1579) = assay: LTEA_HepaRG_CYP4A11: Life Technologies and Expression Analysis (LTEA) Assay for CYP4A11 using HepaRG (AID 2283486)
How it was run: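 HepaRG, 48 h chem exposure, 8 conc (100 uM top, half-log), 0.5% DMSO vehicle; qRT-PCR readout, housekeeping-gene normalized; bidirectional curve fit vs DMSO baseline.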

[9] = read-out: Cytochrome P450 3A4 (Homo sapiens) (UniProt P08684); assay: LTEA_HepaRG_CYP3A4: Life Technologies and Expression Analysis (LTEA) Assay for CYP3A4 using HepaRG (AID 2283487)
How it was run: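 CYP3A4 transcript measured by TaqMan qRT-PCR and normalized to three housekeeping genes after 48 h chemical exposure of human HepaRG cells. Top concentration 100 uM, half-log steps, 0.5% DMSO vehicle; gain or loss fitted against DMSO baseline.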

[10] = read-out: DNA damage-inducible transcript 3 (DDIT3), DDIT3 (gene 1649); assay: LTEA_HepaRG_DDIT3: Life Technologies and Expression Analysis (LTEA) Assay for DNA damage-inducible transcript 3 (DDIT3) using HepaRG (AID 2283488)
How it was run: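 Eight-point concentration-response (100 uM highest, half-log dilutions) in HepaRG, 48 h, duplicate wells. Endpoint: qRT-PCR mRNA, normalized (ACTB, GAPDH, POLR2A), bidirectional fitting with DMSO as baseline.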

[11] = read-out: Pro-epidermal growth factor (Homo sapiens) (UniProt P01133); assay: LTEA_HepaRG_EGF: Life Technologies and Expression Analysis (LTEA) Assay for Epidermal growth factor (EGF) using HepaRG (AID 2283489)
How it was run: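 HepaRG, 48 h dosing, 100 uM top, half-log x8, 0.5% DMSO. Readout: TaqMan qRT-PCR (Fluidigm array), housekeeping-normalized. Gain or loss of signal fit vs DMSO.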

[12] = read-out: Early growth response protein 1 (EGR1) transcription factor, EGR1 (gene 1958); assay: LTEA_HepaRG_EGR1: Life Technologies and Expression Analysis (LTEA) Assay for Early growth response protein 1 (EGR1) transcription factor using HepaRG (AID 2283490)
How it was run: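 EGR1 transcript levels quantified by qRT-PCR (Fluidigm arrays) against three housekeeping genes after 48 h chemical exposure of HepaRG cells. Eight-point half-log series topping at 100 uM, 0.5% DMSO vehicle, analyzed for gain or loss.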

[13] = read-out: Cytochrome P450 2C19 (Homo sapiens) (UniProt P33261); assay: LTEA_HepaRG_CYP2C19: Life Technologies and Expression Analysis (LTEA) Assay for CYP2C19 using HepaRG (AID 2283482)
How it was run: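 Transcript levels of CYP2C19 were quantified by qRT-PCR after HepaRG cells were treated for 48 hours with test chemicals up to 100 uM (eight half-log concentrations, 0.5% DMSO vehicle). Gain or loss of signal was fitted relative to DMSO.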

Measured: AC50

Cytochrome P450 3A4 (Homo sapiens), sequence (P08684 whole entry, looked up): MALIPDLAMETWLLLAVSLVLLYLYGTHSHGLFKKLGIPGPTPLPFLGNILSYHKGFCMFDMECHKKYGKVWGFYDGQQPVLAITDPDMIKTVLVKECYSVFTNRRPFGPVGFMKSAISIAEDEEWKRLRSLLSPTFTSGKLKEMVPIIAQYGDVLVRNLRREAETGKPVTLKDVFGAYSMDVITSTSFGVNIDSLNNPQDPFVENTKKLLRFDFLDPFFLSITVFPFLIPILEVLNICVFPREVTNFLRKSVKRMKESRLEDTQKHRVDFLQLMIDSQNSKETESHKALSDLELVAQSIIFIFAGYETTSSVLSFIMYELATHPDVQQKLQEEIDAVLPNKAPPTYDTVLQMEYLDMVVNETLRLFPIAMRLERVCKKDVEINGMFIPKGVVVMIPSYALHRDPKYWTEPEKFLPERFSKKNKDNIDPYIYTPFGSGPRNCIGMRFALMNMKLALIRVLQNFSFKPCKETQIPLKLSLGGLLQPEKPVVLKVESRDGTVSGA
Caspase-3 (Homo sapiens), sequence (P42574 whole entry, looked up): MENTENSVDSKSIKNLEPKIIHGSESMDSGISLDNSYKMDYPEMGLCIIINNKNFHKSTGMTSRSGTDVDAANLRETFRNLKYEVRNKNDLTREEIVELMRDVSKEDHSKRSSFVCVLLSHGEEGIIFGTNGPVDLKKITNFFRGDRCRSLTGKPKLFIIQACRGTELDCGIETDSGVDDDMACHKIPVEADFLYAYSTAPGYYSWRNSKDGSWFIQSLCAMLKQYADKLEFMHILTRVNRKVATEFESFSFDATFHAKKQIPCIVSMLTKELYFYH
Apoptosis regulator Bcl-2 (Homo sapiens), sequence (P10415 whole entry, looked up): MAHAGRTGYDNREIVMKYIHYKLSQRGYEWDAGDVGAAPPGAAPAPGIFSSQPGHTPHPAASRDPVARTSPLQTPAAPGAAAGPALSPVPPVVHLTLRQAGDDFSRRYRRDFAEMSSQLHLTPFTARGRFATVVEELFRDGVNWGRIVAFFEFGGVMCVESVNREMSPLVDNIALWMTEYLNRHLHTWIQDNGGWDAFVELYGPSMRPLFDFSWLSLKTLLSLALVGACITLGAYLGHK
Cytochrome P450 2C19 (Homo sapiens), sequence (P33261 whole entry, looked up): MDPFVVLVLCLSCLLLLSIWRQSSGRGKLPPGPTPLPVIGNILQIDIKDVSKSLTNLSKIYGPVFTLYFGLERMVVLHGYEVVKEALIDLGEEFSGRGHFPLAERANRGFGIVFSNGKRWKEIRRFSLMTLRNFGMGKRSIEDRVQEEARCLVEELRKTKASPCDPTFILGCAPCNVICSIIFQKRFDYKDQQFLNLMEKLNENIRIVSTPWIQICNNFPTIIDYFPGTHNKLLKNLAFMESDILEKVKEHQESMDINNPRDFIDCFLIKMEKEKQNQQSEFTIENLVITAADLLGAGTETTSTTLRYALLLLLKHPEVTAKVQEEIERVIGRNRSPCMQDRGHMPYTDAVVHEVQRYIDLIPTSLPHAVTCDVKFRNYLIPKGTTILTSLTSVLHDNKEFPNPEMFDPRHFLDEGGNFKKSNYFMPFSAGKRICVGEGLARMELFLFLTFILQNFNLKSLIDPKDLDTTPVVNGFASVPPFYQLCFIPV

CC(C)(C)c1cc(/C=C2\SC(N)=NC2=O)cc(C(C)(C)C)c1O
inactive: [2] | [5] | [6] | CYP2C8 (gene 1558) | [11]
active: [1] 23.5 µM | BCL2L11 (gene 10018) 96.8 µM | [3] 21.1 µM | [4] 15.8 µM | Caspase-3 (Homo sapiens) 15.8 µM | [7] 27.8 µM | [8] 93.7 µM | CYP2C9 (gene 1559) 12.2 µM | CYP2E1 (gene 1571) 83.2 µM | CYP4A11 (gene 1579) 29.1 µM | [9] 90.9 µM | [10] 22.8 µM | [12] 50 µM

c1ccc2n[nH]nc2c1
inactive: all assays above

CN1C(=O)N(c2ccccc2Br)Cc2cnc(Nc3ccc4c(c3)OCC(CO)O4)nc21 (stereo not drawn)
inactive: BCL2L11 (gene 10018) | CYP2C8 (gene 1558) | [11]
active: [1] 88.9 µM | [2] 90.3 µM | [3] 89.1 µM | [4] 70.7 µM | Caspase-3 (Homo sapiens) 66.4 µM | [6] 90.9 µM | [7] 85.8 µM | [8] 74.3 µM | CYP2C9 (gene 1559) 32.7 µM | CYP2E1 (gene 1571) 35 µM | CYP4A11 (gene 1579) 50 µM | [9] 89.6 µM | [10] 40.5 µM | [12] 24 µM

O=c1c(-c2ccc(O)cc2)coc2cc(O)cc(O)c12
inactive: all assays above
